# Measurements reported in ChEMBL document CHEMBL3988442, “University of Dundee, Small-Polar-MMV Screening Library” (2021).
# Out of some 69,000 compounds screened, about 1,000 (1.4%) showed an effect of 50% or more. This excerpt belongs to a sample that is enriched for strong results.
# Test system: Leishmania donovani
# Experiment: Leishmania intramacrophage assay
# Format: functional, organism-based
# Design: scale not given: in the data most compounds retested in dose-response had high values
smiles,measurement,setting,value
Cc1cc(C)n(C2CCN(S(C)(=O)=O)CC2)n1,Percent Effect,"30.3 µM, […]",-8.348%
O=C(Nc1cc(Cl)ccc1Cl)NC1CCN(C2CCOC2)CC1 (configuration not stated),Percent Effect,"30.3 µM, […]",-19.47%
O=C(NCCn1ccnc1)N1CCCN(Cc2cccs2)CC1,Percent Effect,30 µM,32.04%
CN(C)C(=O)C1CN(c2ncccn2)CCN1C (configuration not stated),Percent Effect,"30.3 µM, […]",10.06%
COc1nc2c(cc1C(=O)N1CCCC1c1ccccn1)CCC2 (configuration not stated),Percent Effect,"30.3 µM, […]",15.04%
CCn1cnnc1C1CCN(C(=O)C(OC)c2ccccc2)CC1 (configuration not stated),Percent Effect,"30 µM, 30.03 µM",25.64%
CN1CCN(C2COC3(CCN(Cc4cccs4)CC3)C2)CC1.O=C(O)C(F)(F)F.O=C(O)C(F)(F)F (configuration not stated),Percent Effect,"30.3 µM, […]",53.18%
CCc1ccc(CN2CCC3(CC2)CC(N2CCN(C)CC2)CO3)cc1.O=C(O)C(F)(F)F (configuration not stated),Percent Effect,"30 µM, 30.03 µM",78.58%
Cc1ccc(CN2CCC3(CC2)CC(N2CCN(C)CC2)CO3)s1.O=C(O)C(F)(F)F.O=C(O)C(F)(F)F.O=C(O)C(F)(F)F (configuration not stated),Percent Effect,"30.3 µM, […]",35.32%
CN1CCN(C2COC3(CCN(Cc4ccc(F)cc4)CC3)C2)CC1.O=C(O)C(F)(F)F.O=C(O)C(F)(F)F.O=C(O)C(F)(F)F (configuration not stated),Percent Effect,"30.3 µM, […]",32.4%
Fc1cnc(N2CCOC3(CCN(Cc4ccsc4)CC3)C2)nc1.O=C(O)C(F)(F)F.O=C(O)C(F)(F)F,Percent Effect,"30 µM, 30.03 µM",16.14%
Fc1cnc(N2CCOC3(CCN(Cc4cccs4)CC3)C2)nc1.O=C(O)C(F)(F)F.O=C(O)C(F)(F)F,Percent Effect,"30.3 µM, […]",53.49%
O=C(O)C(F)(F)F.c1cnc(NC2COC3(CCN(Cc4cccs4)CC3)C2)nc1 (configuration not stated),Percent Effect,"30.3 µM, […]",-71.32%
O=C(O)C(F)(F)F.O=C(c1ccccc1)N1CCOC2(CCN(Cc3cccs3)CC2)C1,Percent Effect,"30.3 µM, […]",5.175%
CN1CCN(C2COC3(CCN(Cc4ccsc4)CC3)C2)CC1.O=C(O)C(F)(F)F.O=C(O)C(F)(F)F (configuration not stated),Percent Effect,"30.3 µM, […]",20.49%
COc1ccc(C2CC(=O)Oc3cc(C)[nH]c(=O)c32)cc1 (configuration not stated),Percent Effect,"30 µM, 30.03 µM",-4.044%
Cc1nnc(C2Cc3ccccc3CN2Cc2nc(C(C)C)no2)o1 (configuration not stated),Percent Effect,30 µM,-13.45%
CC(C)N1C(=O)CC(NC(=O)c2cc(Cl)sc2Cl)C1=O (configuration not stated),Percent Effect,"30.3 µM, […]",8.109%
O=C(NCc1cccnc1)[C@@H]1C[C@H]2[C@H](CCN2c2ncccn2)O1.O=C(O)C(F)(F)F.O=C(O)C(F)(F)F,Percent Effect,"30.3 µM, […]",4.628%
COCC(NC(=O)NCc1cccc(C#N)c1)c1ccco1 (configuration not stated),Percent Effect,"30.3 µM, […]",13.13%
Cc1noc(CN2CCN(CCO)CC2)n1,Percent Effect,"30.3 µM, […]",9.212%
Cc1nc(CN2CCN(c3cncc(Cl)n3)CC2)no1,Percent Effect,"30.3 µM, […]",-1.637%
Cc1noc(CN2CCN(c3cncc(Cl)n3)CC2)n1,Percent Effect,"30.3 µM, […]",51.54%
Cc1nc2cc(C(=O)N3CCCC(n4cncn4)C3)ccc2n1C (configuration not stated),Percent Effect,"30 µM, 30.03 µM",12.85%
Fc1cccnc1N1CCCC(c2nccs2)C1 (configuration not stated),Percent Effect,"30.3 µM, […]",14.11%
Cc1cc2n(n1)CC(CNC1CCN(Cc3ccccc3C)CC1)CN2 (configuration not stated),Percent Effect,"30 µM, 30.03 µM",54.12%
Cc1cc2n(n1)CC(CNC1CCN(Cc3ccccn3)CC1)CN2 (configuration not stated),Percent Effect,"30.3 µM, […]",17.09%
Cc1cc2n(n1)CC(CNC1CCN(c3ccccn3)CC1)CN2 (configuration not stated),Percent Effect,"30.3 µM, […]",-5.394%
Cc1cc2n(n1)CC(CNC1CCN(CCc3ccccc3)CC1)CN2 (configuration not stated),Percent Effect,"30.3 µM, […]",15.82%
Cc1ccccc1CN1CCC(NCC2CNc3ccnn3C2)CC1 (configuration not stated),Percent Effect,"30 µM, 30.03 µM",58.34%
Cc1cccc(CN2CCC(NCC3CNc4cc(C)nn4C3)CC2)c1 (configuration not stated),Percent Effect,"30.3 µM, […]",50.3%
Cc1cc2n(n1)CC(CNC1CCN(Cc3ccncc3)CC1)CN2 (configuration not stated),Percent Effect,"30.3 µM, […]",2.182%
OCc1ccccc1CNCC1CNc2ccnn2C1 (configuration not stated),Percent Effect,"30.3 µM, […]",22.72%
c1ccc(Cn2cccn2)c(CNCC2CNc3ccnn3C2)c1 (configuration not stated),Percent Effect,"30 µM, 30.03 µM",46.43%
O=C(c1cscn1)N1CCc2ncnc(-c3ccncc3)c2CC1,Percent Effect,"30.3 µM, […]",15.49%
Cc1ncc2c(c1CNC(=O)C1(c3ccc(F)cc3)CC1)CCNC2,Percent Effect,"30.3 µM, […]",8.933%
Oc1cc(CN2CCC(O)(Cn3ccnc3)CC2)nc2ccc(F)cc12,Percent Effect,"30.3 µM, […]",12.45%
Cc1nc(CN2CCCC(N(C)Cc3c(C)noc3C)C2)no1 (configuration not stated),Percent Effect,"30 µM, 30.03 µM",36.91%
COc1ccc(C(=O)N2CCCCC2c2nc(C)cs2)nn1 (configuration not stated),Percent Effect,"30 µM, 30.03 µM",9.548%
O=C(C1CNCCO1)N1CCC(c2cc(N3CCCC3)ncn2)CC1 (configuration not stated),Percent Effect,"30.3 µM, […]",-9.261%
CCn1c(CC2CCN(C(=O)C3CNCCO3)CC2)nn(C)c1=O (configuration not stated),Percent Effect,"30.3 µM, […]",-9.405%
O=C(C1CNCCO1)N1CCCC(c2ccccc2)(c2ccccc2)C1 (configuration not stated),Percent Effect,"30.3 µM, […]",80.57%
O=C(NCc1cccnc1)[C@@H]1CC[C@@H]2[C@@H](CCN2c2ncccn2)O1.O=C(O)C(F)(F)F.O=C(O)C(F)(F)F,Percent Effect,"30.3 µM, […]",42.67%
O=C(NCc1cccnc1)[C@@H]1CC[C@@H]2[C@@H](CCN2c2ncc(F)cn2)O1.O=C(O)C(F)(F)F.O=C(O)C(F)(F)F,Percent Effect,"30.3 µM, […]",56.7%
O=C(NCc1cccnc1)[C@H]1CC[C@@H]2[C@@H](CCN2c2ncccn2)O1.O=C(O)C(F)(F)F.O=C(O)C(F)(F)F,Percent Effect,"30.3 µM, […]",6.718%
O=C(Nc1cnccn1)[C@@H]1CC[C@@H]2[C@@H](CCN2Cc2nccs2)O1.O=C(O)C(F)(F)F,Percent Effect,"30.3 µM, […]",-8.357%
Cc1csc(CN2CC[C@H]3O[C@H](C(=O)Nc4cccnc4)CC[C@H]32)n1.O=C(O)C(F)(F)F.O=C(O)C(F)(F)F,Percent Effect,"30.3 µM, […]",50.68%
